# Test results from the supplement of paper PMC6992640.
# ± gives the standard deviation of the averaged measurements.
# Test system: HCI13 (cells of an ER-positive luminal breast cancer xenograft)
# Assay: cell viability (% of vehicle); higher = less cytotoxic
# Details: 10 µM; 72 h
row,Compound,cell viability
1,CC(NCc1ccc(OCc2cccc(F)c2)cc1)C(N)=O.CS(=O)(=O)O (stereo unspecified) [Safinamide Mesylate],191 ± 36
2,CC(O)=C(C#N)C(=O)Nc1ccc(C(F)(F)F)cc1 [Teriflunomide],196 ± 48
3,"O=C(CCCCCCC(=O)Nc1ccccc1)NO [Vorinostat (SAHA, MK0683)]",61 ± 23
4,Nc1nc2ccc(OC(F)(F)F)cc2s1 [Riluzole],161 ± 27
5,O=C(CCCCCCNC(=O)c1cnc(N(c2ccccc2)c2ccccc2)nc1)NO [Rocilinostat (ACY-1215)],49.3 ± 7.8
6,CCCCc1nc2cc(C=CC(=O)NO)ccc2n1CCN(CC)CC [Pracinostat (SB939)],88.1 ± 21
7,CC(C=CC1=C(C)CCCC1(C)C)=CC=CC(C)=CC(=O)O [Tretinoin (Aberela)],146 ± 12
8,Cc1[nH]c2ccccc2c1CCNCc1ccc(C=CC(=O)NO)cc1 [Panobinostat (LBH589)],45 ± 8.7
9,CC(=Cc1ccccc1)C=C1SC(=S)N(CC(=O)O)C1=O [Epalrestat],170 ± 10

# Test system: HCI16 (cells of a triple-negative basal-like breast cancer xenograft)
# Assay: as above
# Details: 10 µM; 72 h
row,Compound,cell viability
1,Cn1nnc(-c2ccc(-c3ccc(N4CC(CO)OC4=O)cc3F)cn2)n1 (stereo unspecified) [Tedizolid],170
2,O=c1c(-c2ccc(O)cc2)coc2cc(O)cc(O)c12 [Genistein],183
3,CC(=O)Oc1ccccc1C(=O)Nc1ncc([N+](=O)[O-])s1 [Nitazoxanide],128
4,CC(O)=C(C#N)C(=O)Nc1ccc(C(F)(F)F)cc1 [Teriflunomide],200
5,CNC(=O)c1ccccc1Sc1ccc2c(C=Cc3ccccn3)n[nH]c2c1,150
6,Oc1ccc(C=Cc2cc(O)cc(O)c2)cc1 [Resveratrol],174
7,COc1ccc(C=CC(=O)Nc2ccccc2C(=O)O)cc1OC [Tranilast],108
8,Nc1nc2ccc(OC(F)(F)F)cc2s1 [Riluzole],139
9,Cc1nc(-c2ccc(OCC(C)C)c(C#N)c2)sc1C(=O)O [Febuxostat],191
10,c1cn2cc(-c3ccc4cn[nH]c4c3)nc(Nc3ccc(N4CCOCC4)cc3)c2n1,86.2
11,CC(C=CC1=C(C)CCCC1(C)C)=CC=CC(C)=CC(=O)O [Tretinoin (Aberela)],175
12,CC(=Cc1ccccc1)C=C1SC(=S)N(CC(=O)O)C1=O [Epalrestat],102

# Test system: UCD52 (cells of a triple-negative basal-like breast cancer xenograft)
# Assay: as above
# Details: 10 µM; 72 h
row,Compound,cell viability
1,O=c1c(-c2ccc(O)cc2)coc2cc(O)cc(O)c12 [Genistein],189 ± 34
2,CC(=O)Oc1ccccc1C(=O)Nc1ncc([N+](=O)[O-])s1 [Nitazoxanide],154 ± 8.6
3,CC(NCc1ccc(OCc2cccc(F)c2)cc1)C(N)=O.CS(=O)(=O)O (stereo unspecified) [Safinamide Mesylate],190 ± 11
4,CNC(=O)c1ccccc1Sc1ccc2c(C=Cc3ccccn3)n[nH]c2c1,191 ± 4.7
5,COc1ccc(C=CC(=O)Nc2ccccc2C(=O)O)cc1OC [Tranilast],116 ± 8.9
6,Nc1nc2ccc(OC(F)(F)F)cc2s1 [Riluzole],175 ± 15
7,CC(=Cc1ccccc1)C=C1SC(=S)N(CC(=O)O)C1=O [Epalrestat],102 ± 11

# Test system: WHIM2 (cells of a triple-negative basal-like breast cancer xenograft)
# Assay: as above
# Details: 10 µM; 72 h
row,Compound,cell viability
1,Cn1nnc(-c2ccc(-c3ccc(N4CC(CO)OC4=O)cc3F)cn2)n1 (stereo unspecified) [Tedizolid],157 ± 57
2,O=c1c(-c2ccc(O)cc2)coc2cc(O)cc(O)c12 [Genistein],121 ± 5.2
3,CC(NCc1ccc(OCc2cccc(F)c2)cc1)C(N)=O.CS(=O)(=O)O (stereo unspecified) [Safinamide Mesylate],184 ± 45
4,Oc1ccc(C=Cc2cc(O)cc(O)c2)cc1 [Resveratrol],191 ± 54
5,"O=C(CCCCCCC(=O)Nc1ccccc1)NO [Vorinostat (SAHA, MK0683)]",47.5 ± 4.1
6,Nc1nc2ccc(OC(F)(F)F)cc2s1 [Riluzole],145 ± 7.3
7,O=C(CCCCCCNC(=O)c1cnc(N(c2ccccc2)c2ccccc2)nc1)NO [Rocilinostat (ACY-1215)],51.2 ± 8.8
8,CCCCc1nc2cc(C=CC(=O)NO)ccc2n1CCN(CC)CC [Pracinostat (SB939)],64.9 ± 4.9
9,CC(C=CC1=C(C)CCCC1(C)C)=CC=CC(C)=CC(=O)O [Tretinoin (Aberela)],58.5 ± 19
10,Cc1[nH]c2ccccc2c1CCNCc1ccc(C=CC(=O)NO)cc1 [Panobinostat (LBH589)],36.5 ± 3

# Test system: HCI01 (cells of a triple-negative basal-like breast cancer xenograft)
# Assay: cell viability of combination (% of vehicle); higher = less cytotoxic
# Details: 1 µM; 72 h; partner dose: 10 nM
# Experimental: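 PDX cells were treated for 72 h with each drug at 1 µM plus carfilzomib (10 nM; 100 nM for WHIM2). Luciferase viability is expressed as percent of vehicle.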
row,Compound,cell viability of combination
1,CCCCc1oc2ccccc2c1C(=O)c1cc(I)c(OCCN(CC)CC)c(I)c1.Cl [Amiodarone HCl] + CC(C)C[C@H](NC(=O)[C@H](CCc1ccccc1)NC(=O)CN1CCOCC1)C(=O)N[C@@H](Cc1ccccc1)C(=O)N[C@@H](CC(C)C)C(=O)[C@@]1(C)CO1 [Carfilzomib],90.8
2,COc1cc(C(=O)O)ccc1NC(=O)C1NC(CC(C)(C)C)C(C#N)(c2ccc(Cl)cc2F)C1c1cccc(Cl)c1F (stereo unspecified) + CC(C)C[C@H](NC(=O)[C@H](CCc1ccccc1)NC(=O)CN1CCOCC1)C(=O)N[C@@H](Cc1ccccc1)C(=O)N[C@@H](CC(C)C)C(=O)[C@@]1(C)CO1 [Carfilzomib],79.1
3,CC(C)(C)NC(=O)C1CC2CCCCC2CN1CC(O)C(Cc1ccccc1)NC(=O)C(CC(N)=O)NC(=O)c1ccc2ccccc2n1.CS(=O)(=O)O (stereo unspecified) [Saquinavir mesylate] + CC(C)C[C@H](NC(=O)[C@H](CCc1ccccc1)NC(=O)CN1CCOCC1)C(=O)N[C@@H](Cc1ccccc1)C(=O)N[C@@H](CC(C)C)C(=O)[C@@]1(C)CO1 [Carfilzomib],79.5
4,COc1ccccc1OCCNCC(O)COc1cccc2[nH]c3ccccc3c12 (stereo unspecified) [Carvedilol] + CC(C)C[C@H](NC(=O)[C@H](CCc1ccccc1)NC(=O)CN1CCOCC1)C(=O)N[C@@H](Cc1ccccc1)C(=O)N[C@@H](CC(C)C)C(=O)[C@@]1(C)CO1 [Carfilzomib],76.8
5,C=C1C(=CC=C2CCCC3(C)C2CCC3C(C)C=CC(C)C(C)C)CC(O)CC1O (stereo unspecified) [Doxercalciferol] + CC(C)C[C@H](NC(=O)[C@H](CCc1ccccc1)NC(=O)CN1CCOCC1)C(=O)N[C@@H](Cc1ccccc1)C(=O)N[C@@H](CC(C)C)C(=O)[C@@]1(C)CO1 [Carfilzomib],67
6,COc1cc2nccc(Oc3ccc(NC(=O)C4(C(=O)Nc5ccc(F)cc5)CC4)cc3)c2cc1OC.O=C(O)CC(O)C(=O)O [Cabozantinib malate (XL184)] + CC(C)C[C@H](NC(=O)[C@H](CCc1ccccc1)NC(=O)CN1CCOCC1)C(=O)N[C@@H](Cc1ccccc1)C(=O)N[C@@H](CC(C)C)C(=O)[C@@]1(C)CO1 [Carfilzomib],77
7,CC(C)C1=CC(=C2NNC(=O)N2c2ccc3c(ccn3C)c2)C(=O)C=C1O [Ganetespib (STA-9090)] + CC(C)C[C@H](NC(=O)[C@H](CCc1ccccc1)NC(=O)CN1CCOCC1)C(=O)N[C@@H](Cc1ccccc1)C(=O)N[C@@H](CC(C)C)C(=O)[C@@]1(C)CO1 [Carfilzomib],66.1
8,CC(Oc1cc(-c2cnn(C3CCNCC3)c2)cnc1N)c1c(Cl)ccc(F)c1Cl [(R)-Crizotinib] + CC(C)C[C@H](NC(=O)[C@H](CCc1ccccc1)NC(=O)CN1CCOCC1)C(=O)N[C@@H](Cc1ccccc1)C(=O)N[C@@H](CC(C)C)C(=O)[C@@]1(C)CO1 [Carfilzomib],146
9,COc1cccc2c1C(=O)c1c(O)c3c(c(O)c1C2=O)CC(O)(C(=O)CO)CC3OC1CC(N)C(O)C(C)O1.Cl (stereo unspecified) [Epirubicin HCl] + CC(C)C[C@H](NC(=O)[C@H](CCc1ccccc1)NC(=O)CN1CCOCC1)C(=O)N[C@@H](Cc1ccccc1)C(=O)N[C@@H](CC(C)C)C(=O)[C@@]1(C)CO1 [Carfilzomib],73.9
10,CCCCCOc1ccc(-c2ccc(-c3ccc(C(=O)N[C@H]4C[C@@H](O)[C@@H](O)NC(=O)[C@@H]5[C@@H](O)[C@@H](C)CN5C(=O)[C@H]([C@@H](C)O)NC(=O)[C@H]([C@H](O)[C@@H](O)c5ccc(O)cc5)NC(=O)[C@@H]5C[C@@H](O)CN5C(=O)[C@H]([C@@H](C)O)NC4=O)cc3)cc2)cc1 [Anidulafungin] + CC(C)C[C@H](NC(=O)[C@H](CCc1ccccc1)NC(=O)CN1CCOCC1)C(=O)N[C@@H](Cc1ccccc1)C(=O)N[C@@H](CC(C)C)C(=O)[C@@]1(C)CO1 [Carfilzomib],73.7
11,CO[C@@]12[C@H](COC(N)=O)C3=C(C(=O)C(C)=C(N)C3=O)N1C[C@@H]1N[C@@H]12 [Mitomycin C] + CC(C)C[C@H](NC(=O)[C@H](CCc1ccccc1)NC(=O)CN1CCOCC1)C(=O)N[C@@H](Cc1ccccc1)C(=O)N[C@@H](CC(C)C)C(=O)[C@@]1(C)CO1 [Carfilzomib],51.1
12,COc1ncc(-c2ccc3nccc(-c4ccnnc4)c3c2)cc1NS(=O)(=O)c1ccc(F)cc1F + CC(C)C[C@H](NC(=O)[C@H](CCc1ccccc1)NC(=O)CN1CCOCC1)C(=O)N[C@@H](Cc1ccccc1)C(=O)N[C@@H](CC(C)C)C(=O)[C@@]1(C)CO1 [Carfilzomib],37.6
13,COC(=O)C1=C(C)NC(C)=C(C(=O)OC2CCCN(Cc3ccccc3)C2)C1c1cccc([N+](=O)[O-])c1.Cl (stereo unspecified) [Benidipine HCl] + CC(C)C[C@H](NC(=O)[C@H](CCc1ccccc1)NC(=O)CN1CCOCC1)C(=O)N[C@@H](Cc1ccccc1)C(=O)N[C@@H](CC(C)C)C(=O)[C@@]1(C)CO1 [Carfilzomib],106
